Compound activity deposited in PubChem by National Center for Advancing Translational Sciences (NCATS).
Sm TGR inh: blocks Schistosoma mansoni thioredoxin glutathione reductase | Q962Y6 | purified TGR, DTNB reduction, TNB absorbance 405 nm | Potency, µM (titrated, usually from 114 µM), actives largely listed as inhibitors | hit rate 3% among 360,000; also: nearly all actives have a fitted effect of over 60% in size
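First, TGR (20 nM dispensed) and NADPH were mixed with compound. Second, a 15 min room-temperature incubation followed. Third, further NADPH and then DTNB were added to start the reaction. Finally, TNB absorbance was monitored kinetically.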
TbPYK inhibitor: inhibitors of Trypanosoma brucei pyruvate kinase; Q57TT1; TbPYK enzyme, Kinase-Glo Plus ATP luminescence, 45 min; Potency, µM (top dose mostly 76.8 µM), actives largely listed as inhibitors; hit rate 0.12% among 410,000; AID 624173; also: nearly all actives have a fitted effect of over 50% in size
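T. brucei PYK with substrate was exposed to pin-transferred compounds across a concentration series, then started with 130 uM ADP (final). After 45 min at room temperature, Kinase-Glo Plus luminescence was read, normalized and curve-fitted.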
RE007 growth inh: less growth of the S. pombe RE007 Vpr strain; S. pombe RE007 Vpr strain, BacTiter-Glo ATP luminescence, 24 h; hit rate 0.21% among 360,000; Potency, µM (series often up to 92.2 µM), usual class: inhibitors; active = well fitted falling curve with a large enough effect; inconclusive = small, poorly fitted or top-dose-only effect; inactive = no such curve, though single readings can be large or run the other way; also: nearly all actives have a fitted effect of over 50% in size
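Fission yeast RE007 carrying one integrated HIV-1 vpr copy, seeded at OD 0.01 in PMG+AL medium with 23 nL pinned compound. Grown 24 h at 30 degrees; viability read by BacTiter-Glo luminescence after 5 min.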
Giardia FBPA inh-1: inhibitors of Giardia lamblia fructose-1,6-bisphosphate aldolase | A8B2U2 | purified Giardia FBPA | Potency, µM (series often up to 59.6 µM), hits mostly inhibitors | hit rate 0.71% among 290,000; also: nearly all actives have a fitted effect of over 55% in size
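Giardia FBPA (40 nM reagent) was preincubated 10 min at RT with compound (up to 57.5 uM final), then substrate plus GAPDH/TPI/NAD/arsenate coupling system with diaphorase/resazurin was added; resorufin fluorescence (525/598 nm) was read after 20 min.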
LmPK inh: LmPK (Leishmania mexicana) enzyme inhibition; Q27686; Potency, µM (titrated, usually from 57.5 µM), most hits filed as inhibitors; hit rate 0.37% among 290,000; AID 1721; purified LmPK, Kinase-Glo ATP luminescence, 1 h
Target sequence (Q27686 whole entry, looked up): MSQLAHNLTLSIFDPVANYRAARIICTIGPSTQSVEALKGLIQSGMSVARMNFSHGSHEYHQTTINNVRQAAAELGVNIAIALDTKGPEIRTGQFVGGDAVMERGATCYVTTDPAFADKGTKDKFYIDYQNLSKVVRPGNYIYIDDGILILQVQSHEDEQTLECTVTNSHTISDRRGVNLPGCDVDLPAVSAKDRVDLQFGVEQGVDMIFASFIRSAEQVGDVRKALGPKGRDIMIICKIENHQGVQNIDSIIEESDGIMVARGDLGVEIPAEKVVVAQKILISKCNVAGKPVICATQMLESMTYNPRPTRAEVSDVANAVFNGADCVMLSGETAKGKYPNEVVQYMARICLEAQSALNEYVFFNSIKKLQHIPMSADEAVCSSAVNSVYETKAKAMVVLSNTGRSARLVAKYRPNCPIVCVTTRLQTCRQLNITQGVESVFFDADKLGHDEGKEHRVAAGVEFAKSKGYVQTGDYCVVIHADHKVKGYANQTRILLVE
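Screened at intermediate enzyme activity to detect both inhibitors and activators: LmPK at 0.1 nM, with a 0.5 nM enzyme column as activation reference. PEP 0.5 mM, ADP 0.1 mM; ATP detected by luminescence after 1 h.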
Giardia growth: blocks growth of Giardia lamblia trophozoites; shares compounds with Giardia FBPA inh-1; Giardia lamblia trophozoite growth inhibition; Potency, µM (titrated, usually from 57.5 µM), hits mostly inhibitors; hit rate 5% among 1,500;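 also: trophozoites exposed to compound for 48 h at 37 °C; nearly all actives have a fitted effect of over 70% in size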
Mammalian tox: mammalian cytotoxicity of Giardia aldolase inhibitor hits; shares compounds with Giardia FBPA inh-1; mammalian cell viability counter-screen, qHTS; Potency, µM (titrated, usually from 57.5 µM), usual class: inhibitors; hit rate 4% among 1,500;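 also: Chinese hamster ovary cells used as mammalian cytotoxicity surrogate; viability measured as cellular ATP by luminescence; compound exposure lasted 48 h before reading; nearly all actives have a fitted effect of over 60% in size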
Giardia FBPA inh-2: confirmation of Giardia fructose-bisphosphate aldolase inhibitors; shares compounds with Giardia FBPA inh-1; purified Giardia aldolase enzyme activity, qHTS; hit rate 5% among 1,500; Potency, µM (top dose mostly 57.5 µM), actives largely listed as inhibitors; also: nearly all actives have a fitted effect of over 45% in size
Rabbit FBPA inh: rabbit FBP aldolase inhibition by Giardia aldolase hits | shares compounds with Giardia FBPA inh-1 | Rabbit muscle FBPA enzyme inhibition, selectivity counter-screen | Potency, µM (titrated, usually from 57.5 µM), actives largely listed as inhibitors | hit rate 4% among 1,500 | AID 2794; also: nearly all actives have a fitted effect of over 60% in size
GAPDH counter: GAPDH inhibition flagged for Giardia aldolase hits; shares compounds with Giardia FBPA inh-1; GAPDH coupling enzyme counterscreen, biochemical, qHTS; Potency, µM (series often up to 57.5 µM), actives largely listed as inhibitors; hit rate 6% among 1,500; also: nearly all actives have a fitted effect of over 55% in size
Hits are given with their value; . = inactive; ? = inconclusive; / = not tested or not shown; [ ] = another dose, or the depositor's remark. Shown are actives, neighbours in structure and some others; about 3.3% of the full set was active somewhere. Unless noted, calls follow the shape of the dose curve; as a rule, active = well fitted curve in the direction sought with a large enough effect; inconclusive = small, poorly fitted or top-dose-only effect, or another doubt; inactive = no such curve, though single readings can be large; an effect the other way counts as inactive or inconclusive.

SMILES	Sm TGR inh	TbPYK inhibitor	RE007 growth inh	Giardia FBPA inh-1	LmPK inh	Giardia growth	Mammalian tox	Giardia FBPA inh-2	Rabbit FBPA inh	GAPDH counter
Cc1nnc(N/N=C/c2c(Cl)cccc2Cl)n1N	/	.	.	22µM	.	.	.	.	.	.
N/C(=N\OC(=O)c1ccc(Cl)cc1[N+](=O)[O-])c1ccccn1	.	.	.	.	.	/	/	/	/	/
CC1(C(=O)NS(=O)(=O)c2ccc3c(c2)CCO3)CCN1C(=O)COc1ccc(Cl)cc1 (configuration not stated)	/	.	.	/	/	/	/	/	/	/
C/C(=C\C(=O)Nc1cc(C)on1)c1ccccc1	.	.	.	.	.	/	/	/	/	/
Cc1cnn(-c2cc(N/N=C/c3ccccc3)ncn2)c1	.	.	.	.	.	/	/	/	/	/
CCOc1ccc(N2C(=O)NC(=O)/C(=C\c3ccccc3[N+](=O)[O-])C2=O)cc1	?	?	.	.	.	/	/	/	/	/
CCCCc1nnc(NC(=O)c2ccc(-n3cncn3)c([N+](=O)[O-])c2)s1	.	.	.	/	/	/	/	/	/	/
Cc1ccc(S(=O)(=O)N2CCN(C(=O)CSc3nnc(C)c(=O)[nH]3)CC2)cc1	.	.	.	28µM	.	?	.	.	.	.
COc1ccc(CCN2CC(C(=O)NCC(=O)Nc3ccc(F)c(F)c3)CC2=O)cc1OC (configuration not stated)	.	.	.	/	/	/	/	/	/	/
CCc1ccc(CNC(=O)c2ccc(CS(=O)(=O)Cc3ccccc3C)o2)cc1	.	.	/	/	/	/	/	/	/	/
COc1ccc(N=Cc2cc(Cc3ccccc3Cl)cc([N+](=O)[O-])c2O)cc1OC	.	.	.	0.56µM	.	.[10.4 µM]	.	?	.	.
Cc1cc(C)n(C(=O)CNC(=O)c2cccc(Br)c2)n1	.	.	.	.	.	/	/	/	/	/
CC(=O)/C(=N\Nc1ccccc1)Sc1nncn1C	.	?	.	3.54µM	.	.[10.4 µM]	.	.	.	.
CC1C2CCC(C2)C1OC(=O)c1ccccc1C(=O)O (configuration not stated)	/	.	.	/	/	/	/	/	/	/
C/C(=N\N1C(=O)CSC1=S)c1ccc(Br)cc1	?	.	.	16µM	.	.	.	.	.	.
Cc1sc(NC(=O)CN2CCOCC2)c(C(=O)c2ccccc2)c1C	.	.	.	.	.	/	/	/	/	/
CNc1nc(-c2ccccc2)[n+](-c2ccc(C)cc2)s1	.	?	.	13µM	22µM	?	.	?	10µM	.
CN(c1ccccc1)S(=O)(=O)c1ccc(C(=O)Nc2nnc(C3CC3)o2)cc1	.	.	.	4.5µM	.	.	?	.	.	.
COc1ccc(C(NC(=O)c2ccco2)c2ccc(OC)c(OC)c2)cc1OC	.	.	.	.	.	/	/	/	/	/
Cc1nn(-c2ccccc2)c(C)c1/C=N/n1c(-c2ccc(Cl)cc2)n[nH]c1=S	.	.	.	.	.	/	/	/	/	/
Cn1c(N)c(C(=O)COC(=O)Cc2ccccc2F)c(=O)n(C)c1=O	/	.	.	/	/	/	/	/	/	/
COCCN(C(=S)Nc1ccc(OC)c(Cl)c1)C1CCN(C(C)C)CC1	.	.	.	11µM	.	?	.	.	.	.
COC(=O)c1ccc(C(=O)OC)c(NC(=O)CSc2cccc[n+]2[O-])c1	.	.	?	11µM	.	.	?	.	.	.
CC1=C(C(=O)Nc2ccc(C(=O)N3CCN(c4ccccc4F)CC3)cc2)SCCO1	.	.	.	/	.	/	/	/	/	/
Fc1ccccc1CSc1ncnc2c1ncn2C1CCCCO1 (configuration not stated)	/	.	.	/	/	/	/	/	/	/
SMILES	Sm TGR inh	TbPYK inhibitor	RE007 growth inh	Giardia FBPA inh-1	LmPK inh	Giardia growth	Mammalian tox	Giardia FBPA inh-2	Rabbit FBPA inh	GAPDH counter
CC1(C)C2CCC(C2)C1(C)NC(=O)CN1CCN(Cc2ccccc2)CC1 (configuration not stated)	.	.	.	16µM	.	.[10.4 µM]	.	.	.	.
O=C(Nc1ccc(F)cc1F)c1cc(=O)n(-c2ccccc2)c(=O)[nH]1	.	.	.	7.92µM	.	.	.	.	.	.
Cc1ccc(NC(=O)CSc2nc3nc(C)c(Br)cc3[nH]2)cc1F	.	.	.	18µM	.	?	.	.	.	.
O=C(CSc1ncnc2nc[nH]c12)c1ccc(Cl)cc1	.	.	.	14µM	.	.[10.4 µM]	.	.	.	.
Cc1ccc(C(=O)C[n+]2ccc3ccccc3c2)cc1	.	.	.	.	.	/	/	/	/	/
O=C(/C=C/c1ccco1)N1CCN(S(=O)(=O)c2ccccc2)CC1	/	.	.	/	/	/	/	/	/	/
CCN1CCN(CC(=O)Nc2c(OC)cccc2OC)CC1	.	.	.	12.6µM	.	.[10.4 µM]	.	.	.	.
CSc1ccc(/C=N/NC(=O)c2ccc(-n3cnnn3)cc2)cc1	.	.	.	/	/	/	/	/	/	/
CCn1cc(Cl)c(C(=O)Nc2nccs2)n1	.	.	.	4µM	.	.[10.4 µM]	.	.	.	.
CCOC(=O)Cc1csc(NC(=O)CN2CCOCC2)n1	?	.	.	14.1µM	.	.[10.4 µM]	.	.	.	.
Cn1cc(Cl)c(C(=O)Nc2nccs2)n1	.	.	.	/	.	/	/	/	/	/
CCN1CCC2(CC1)N=C(c1ccc(F)cc1)C(=S)N2	.	.	.	13µM	.	.	.	.	.	.
CC(C)(C)OC(=O)N1CCN(C(=O)c2[nH]cnc2C(=O)Nc2cccc(Cl)c2)CC1	.	.	.	/	/	/	/	/	/	/
Cc1ccc(OCCOCCN2CCN(C)CC2)c(C(C)(C)C)c1	.	.	.	13µM	.	.	.	.	.	.
Cn1c(NN=O)nc2ccccc21	.	.	.	7.92µM	.	.	15.8µM	.	.	.
CCS(=O)(=O)Nc1cccc(C2=NN(S(=O)(=O)c3ccc(C)cc3)C(c3ccco3)C2)c1 (configuration not stated)	?	.	.	.	.[11.5 µM]	/	/	/	/	/
COc1cccc(OCCOc2ccc(/C=C3/SC(=S)NC3=O)cc2)c1	.	.	.	.	.	/	/	/	/	/
O=C(Nc1nccs1)c1ccccn1	.	.	.	18µM	.	?	.	.	.	.
O=C(NC(=S)Nc1ccccc1Cl)c1cncc(C#Cc2ccccc2)c1	.	.	?	.	.	/	/	/	/	/
CCc1nnc(N/N=C/c2cc(C)c(C)cc2C)n1N	?	.	.	13µM	.	.	.	.	.	.
